Experimental data from publication PMC7862700, “An all-to-all approach to the identification of sequence-specific readers for epigenetic DNA modifications on cytosine”.

Assays:
Assay in all cases: DAPPL (digital affinity profiling via proximity ligation, sequencing); 10 mM Tris-HCl pH 7.5, 50 mM NaCl, 1 mM DTT, 4% glycerol, room temperature, 30 min; GST-TFs on glutathione beads, 16-mer random dsDNA library, 0.1% formaldehyde crosslink after washing; high values mean tight binding
Settings in all cases: protein: recombinant; tags: N-terminal GST; dsDNA, one strand shown
ELK1 = molecular target: T1, ELK1 (Homo sapiens, UniProt P19419 1-428)
T1 sequence: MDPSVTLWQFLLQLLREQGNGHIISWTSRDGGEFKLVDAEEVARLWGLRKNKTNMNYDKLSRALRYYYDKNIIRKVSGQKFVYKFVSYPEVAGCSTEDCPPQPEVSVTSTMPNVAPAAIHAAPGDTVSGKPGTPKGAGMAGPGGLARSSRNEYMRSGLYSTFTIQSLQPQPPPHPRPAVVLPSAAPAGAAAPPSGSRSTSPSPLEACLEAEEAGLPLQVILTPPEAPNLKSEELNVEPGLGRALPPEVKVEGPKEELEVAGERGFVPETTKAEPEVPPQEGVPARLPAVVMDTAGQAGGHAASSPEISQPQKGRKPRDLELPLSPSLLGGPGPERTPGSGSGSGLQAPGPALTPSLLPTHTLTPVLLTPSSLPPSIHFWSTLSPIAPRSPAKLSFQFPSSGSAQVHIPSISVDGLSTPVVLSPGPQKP
In short: (§1)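 Beads coated with glutathione captured GST-fused human transcription factors that had been expressed in yeast, and the factors were then given DNA barcodes and pooled with a tag-only sample. The pools were incubated with 200 nmole of a random double-stranded 16-mer DNA library in Tris/NaCl/DTT/glycerol buffer for 30 min at room temperature, washed, crosslinked with 0.1% formaldehyde and proximity-ligated with BsaI/T4 ligase at 37 °C for 1 h. PCR amplification and Illumina NextSeq500 sequencing came last. Binding signal is each hexamer's read frequency for a factor divided by its frequency for the tag-only sample.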

GABPA = molecular target: T2, GABPA (Homo sapiens, UniProt Q06546 1-454)
T2 sequence: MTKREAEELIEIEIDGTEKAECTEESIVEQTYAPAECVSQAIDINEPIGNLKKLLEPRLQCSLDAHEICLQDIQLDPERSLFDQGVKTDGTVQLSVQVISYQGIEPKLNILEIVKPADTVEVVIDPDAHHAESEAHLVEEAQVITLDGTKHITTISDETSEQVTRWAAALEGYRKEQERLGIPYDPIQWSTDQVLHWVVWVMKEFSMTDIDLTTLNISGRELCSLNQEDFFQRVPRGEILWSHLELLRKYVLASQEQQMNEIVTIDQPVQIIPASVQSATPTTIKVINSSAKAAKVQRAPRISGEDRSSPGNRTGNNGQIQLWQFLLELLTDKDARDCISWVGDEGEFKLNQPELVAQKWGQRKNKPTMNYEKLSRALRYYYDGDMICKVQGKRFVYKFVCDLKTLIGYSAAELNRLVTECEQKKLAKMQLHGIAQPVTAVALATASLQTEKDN
In short: as §1

ELF1 = ELF1 (Homo sapiens, UniProt P32519 1-619)
Chain of ELF1 (P32519 whole entry): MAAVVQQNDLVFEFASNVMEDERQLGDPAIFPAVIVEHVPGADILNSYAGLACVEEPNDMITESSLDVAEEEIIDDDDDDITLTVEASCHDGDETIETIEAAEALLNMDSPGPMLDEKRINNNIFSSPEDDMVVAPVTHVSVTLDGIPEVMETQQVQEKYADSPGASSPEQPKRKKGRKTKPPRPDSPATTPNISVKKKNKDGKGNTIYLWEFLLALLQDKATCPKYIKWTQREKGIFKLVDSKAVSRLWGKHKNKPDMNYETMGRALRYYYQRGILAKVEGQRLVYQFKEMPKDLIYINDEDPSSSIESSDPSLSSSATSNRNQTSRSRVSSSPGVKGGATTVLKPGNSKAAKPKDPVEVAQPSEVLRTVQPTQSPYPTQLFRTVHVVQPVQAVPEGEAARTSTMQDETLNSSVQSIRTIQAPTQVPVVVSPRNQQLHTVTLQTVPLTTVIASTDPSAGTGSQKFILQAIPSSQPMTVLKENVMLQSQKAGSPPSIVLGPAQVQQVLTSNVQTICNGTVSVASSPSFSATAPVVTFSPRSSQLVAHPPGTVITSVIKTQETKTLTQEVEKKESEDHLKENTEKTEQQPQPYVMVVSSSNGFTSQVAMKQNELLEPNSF
In short: as §1

EHF = molecular target: T3, EHF (Homo sapiens, UniProt Q9NZC4 1-300)
T3 sequence: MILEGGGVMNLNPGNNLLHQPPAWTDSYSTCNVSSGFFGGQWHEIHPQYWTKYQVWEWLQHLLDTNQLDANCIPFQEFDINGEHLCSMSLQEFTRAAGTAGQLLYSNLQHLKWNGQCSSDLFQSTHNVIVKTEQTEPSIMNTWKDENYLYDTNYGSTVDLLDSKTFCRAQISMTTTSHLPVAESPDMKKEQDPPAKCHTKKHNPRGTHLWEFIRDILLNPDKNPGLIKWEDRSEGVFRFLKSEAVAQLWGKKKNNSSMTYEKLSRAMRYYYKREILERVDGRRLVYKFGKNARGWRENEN
In short: as §1

SPIB = SPIB (Homo sapiens, UniProt Q01892 1-262)
Chain of SPIB (Q01892 whole entry): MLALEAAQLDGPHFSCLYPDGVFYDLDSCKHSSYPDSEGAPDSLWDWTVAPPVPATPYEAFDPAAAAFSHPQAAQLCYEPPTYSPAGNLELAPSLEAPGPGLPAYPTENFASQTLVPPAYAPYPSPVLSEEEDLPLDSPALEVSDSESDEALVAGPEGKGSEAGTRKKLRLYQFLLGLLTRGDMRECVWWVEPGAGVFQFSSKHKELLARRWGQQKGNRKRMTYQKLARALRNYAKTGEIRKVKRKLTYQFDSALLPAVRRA
In short: as §1

ELK3 = molecular target: T4, ELK3 (Homo sapiens, UniProt P41970 1-407)
T4 sequence: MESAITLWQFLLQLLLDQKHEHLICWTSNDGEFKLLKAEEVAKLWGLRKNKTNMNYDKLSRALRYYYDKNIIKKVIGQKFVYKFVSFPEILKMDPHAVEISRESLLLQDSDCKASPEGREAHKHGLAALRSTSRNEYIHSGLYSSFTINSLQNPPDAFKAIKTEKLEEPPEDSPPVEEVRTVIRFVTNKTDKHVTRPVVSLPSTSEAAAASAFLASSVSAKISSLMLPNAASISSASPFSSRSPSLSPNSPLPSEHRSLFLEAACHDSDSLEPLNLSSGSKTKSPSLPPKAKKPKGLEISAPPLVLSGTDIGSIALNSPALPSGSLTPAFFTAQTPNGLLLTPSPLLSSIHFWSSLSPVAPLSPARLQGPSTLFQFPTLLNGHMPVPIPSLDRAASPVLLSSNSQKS
In short: as §1

ETV5 = ETV5 (Homo sapiens, UniProt P41161 1-510)
Chain of ETV5 (P41161 whole entry): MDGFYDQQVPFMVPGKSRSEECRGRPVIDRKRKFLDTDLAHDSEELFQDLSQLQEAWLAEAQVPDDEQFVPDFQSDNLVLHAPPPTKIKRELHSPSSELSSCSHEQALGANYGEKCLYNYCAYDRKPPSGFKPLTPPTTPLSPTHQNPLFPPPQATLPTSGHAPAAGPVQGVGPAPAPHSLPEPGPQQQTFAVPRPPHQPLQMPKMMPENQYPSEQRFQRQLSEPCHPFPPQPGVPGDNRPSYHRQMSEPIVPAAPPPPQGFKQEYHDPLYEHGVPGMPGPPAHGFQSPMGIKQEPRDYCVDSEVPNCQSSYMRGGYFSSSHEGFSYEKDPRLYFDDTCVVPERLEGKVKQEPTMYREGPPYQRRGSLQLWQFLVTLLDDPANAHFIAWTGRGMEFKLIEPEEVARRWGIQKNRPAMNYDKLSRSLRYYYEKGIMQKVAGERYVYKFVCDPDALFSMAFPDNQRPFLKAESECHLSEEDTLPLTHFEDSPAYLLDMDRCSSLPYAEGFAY
In short: as §1

ELF4 = ELF4 (Homo sapiens, UniProt Q99607 1-663)
Chain of ELF4 (Q99607 whole entry): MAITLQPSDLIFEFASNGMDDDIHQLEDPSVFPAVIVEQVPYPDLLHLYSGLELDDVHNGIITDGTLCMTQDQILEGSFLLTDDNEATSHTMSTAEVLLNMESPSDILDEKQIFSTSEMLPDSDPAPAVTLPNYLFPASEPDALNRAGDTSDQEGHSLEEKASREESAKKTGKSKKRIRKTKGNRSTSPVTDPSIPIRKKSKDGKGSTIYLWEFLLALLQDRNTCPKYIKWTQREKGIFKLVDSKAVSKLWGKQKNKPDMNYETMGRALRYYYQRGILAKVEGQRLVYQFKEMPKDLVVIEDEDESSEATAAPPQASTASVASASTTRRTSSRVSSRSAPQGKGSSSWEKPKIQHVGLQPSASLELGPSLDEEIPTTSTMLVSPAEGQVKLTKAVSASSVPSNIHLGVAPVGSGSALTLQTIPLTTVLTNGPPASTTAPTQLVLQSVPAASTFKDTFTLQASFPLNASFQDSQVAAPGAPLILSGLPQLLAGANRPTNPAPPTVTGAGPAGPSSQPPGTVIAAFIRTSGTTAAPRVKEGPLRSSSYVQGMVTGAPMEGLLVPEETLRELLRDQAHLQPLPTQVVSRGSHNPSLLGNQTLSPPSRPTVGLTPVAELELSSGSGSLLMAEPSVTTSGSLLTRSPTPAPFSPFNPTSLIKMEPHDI
In short: as §1

ELK4 = molecular target: T5, ELK4 (Homo sapiens, UniProt P28324-2 1-405)
T5 sequence: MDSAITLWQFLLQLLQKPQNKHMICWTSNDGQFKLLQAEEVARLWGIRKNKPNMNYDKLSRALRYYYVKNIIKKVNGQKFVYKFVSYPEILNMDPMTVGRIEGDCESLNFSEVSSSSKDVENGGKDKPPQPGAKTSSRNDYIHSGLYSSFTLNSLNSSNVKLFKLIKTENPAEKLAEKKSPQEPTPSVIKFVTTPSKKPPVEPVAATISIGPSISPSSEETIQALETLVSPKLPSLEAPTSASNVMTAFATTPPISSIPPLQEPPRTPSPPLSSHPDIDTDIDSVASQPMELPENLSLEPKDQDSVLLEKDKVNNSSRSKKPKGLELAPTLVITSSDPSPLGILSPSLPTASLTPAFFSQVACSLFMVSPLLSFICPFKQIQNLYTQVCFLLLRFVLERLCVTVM
In short: as §1

ELF3 = molecular target: T6, ELF3 (Homo sapiens, UniProt P78545 1-371)
T6 sequence: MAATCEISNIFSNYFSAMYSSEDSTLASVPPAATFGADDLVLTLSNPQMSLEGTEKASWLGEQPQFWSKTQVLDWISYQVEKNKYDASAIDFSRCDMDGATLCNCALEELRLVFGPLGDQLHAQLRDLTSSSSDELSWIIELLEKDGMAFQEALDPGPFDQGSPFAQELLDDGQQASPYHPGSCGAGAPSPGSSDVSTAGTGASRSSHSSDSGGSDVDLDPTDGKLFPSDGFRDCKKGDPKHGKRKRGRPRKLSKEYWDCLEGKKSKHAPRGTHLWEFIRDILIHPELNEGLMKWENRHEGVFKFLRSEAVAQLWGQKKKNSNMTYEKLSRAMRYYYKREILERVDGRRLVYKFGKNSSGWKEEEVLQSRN
In short: as §1

ERF = molecular target: T7, ERF (Homo sapiens, UniProt P50548 1-548)
T7 sequence: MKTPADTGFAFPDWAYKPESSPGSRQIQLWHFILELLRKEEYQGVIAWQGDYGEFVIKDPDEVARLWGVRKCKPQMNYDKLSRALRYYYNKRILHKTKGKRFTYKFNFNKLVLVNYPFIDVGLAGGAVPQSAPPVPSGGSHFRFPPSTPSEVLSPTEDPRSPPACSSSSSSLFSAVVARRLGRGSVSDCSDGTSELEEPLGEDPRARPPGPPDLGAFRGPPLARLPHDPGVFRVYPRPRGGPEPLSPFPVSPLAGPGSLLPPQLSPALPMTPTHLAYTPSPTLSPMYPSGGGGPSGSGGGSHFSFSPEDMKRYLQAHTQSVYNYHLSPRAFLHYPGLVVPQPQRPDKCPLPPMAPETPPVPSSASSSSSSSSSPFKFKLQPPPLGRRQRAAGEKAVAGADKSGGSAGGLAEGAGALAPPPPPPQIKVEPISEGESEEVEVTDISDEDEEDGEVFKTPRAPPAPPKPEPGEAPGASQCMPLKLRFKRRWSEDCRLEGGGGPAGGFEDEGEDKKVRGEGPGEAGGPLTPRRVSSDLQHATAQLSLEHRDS
In short: as §1

ETV3L = molecular target: T8, ETV3L (Homo sapiens, UniProt Q6ZN32 1-361)
T8 sequence: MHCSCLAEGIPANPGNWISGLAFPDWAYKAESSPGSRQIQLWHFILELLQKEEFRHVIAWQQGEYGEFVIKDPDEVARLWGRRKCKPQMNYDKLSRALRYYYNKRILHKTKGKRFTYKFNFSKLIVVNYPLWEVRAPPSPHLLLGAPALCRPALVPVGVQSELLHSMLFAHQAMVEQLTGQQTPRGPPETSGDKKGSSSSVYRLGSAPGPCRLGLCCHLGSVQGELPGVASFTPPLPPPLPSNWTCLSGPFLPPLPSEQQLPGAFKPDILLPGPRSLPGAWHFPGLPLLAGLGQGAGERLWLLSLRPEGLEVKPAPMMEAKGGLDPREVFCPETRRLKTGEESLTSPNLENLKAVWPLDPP
In short: as §1

ETS2 = molecular target: T9, ETS2 (Homo sapiens, UniProt P15036 1-469)
T9 sequence: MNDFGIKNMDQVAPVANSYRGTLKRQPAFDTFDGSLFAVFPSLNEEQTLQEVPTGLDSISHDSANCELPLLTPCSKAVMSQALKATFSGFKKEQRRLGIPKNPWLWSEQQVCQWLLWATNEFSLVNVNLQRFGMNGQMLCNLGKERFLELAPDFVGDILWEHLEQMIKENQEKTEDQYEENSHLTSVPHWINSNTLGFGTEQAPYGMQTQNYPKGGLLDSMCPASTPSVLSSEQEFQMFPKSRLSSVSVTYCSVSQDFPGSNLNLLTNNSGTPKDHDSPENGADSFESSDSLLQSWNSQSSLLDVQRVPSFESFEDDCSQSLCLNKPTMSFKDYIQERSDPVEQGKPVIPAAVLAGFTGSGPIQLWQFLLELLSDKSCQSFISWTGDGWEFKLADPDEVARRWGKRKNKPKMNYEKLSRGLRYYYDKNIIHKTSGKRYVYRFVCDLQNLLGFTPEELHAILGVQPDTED
In short: as §1

ETV7 = molecular target: T10, ETV7 (Homo sapiens, UniProt Q9Y603 1-341)
T10 sequence: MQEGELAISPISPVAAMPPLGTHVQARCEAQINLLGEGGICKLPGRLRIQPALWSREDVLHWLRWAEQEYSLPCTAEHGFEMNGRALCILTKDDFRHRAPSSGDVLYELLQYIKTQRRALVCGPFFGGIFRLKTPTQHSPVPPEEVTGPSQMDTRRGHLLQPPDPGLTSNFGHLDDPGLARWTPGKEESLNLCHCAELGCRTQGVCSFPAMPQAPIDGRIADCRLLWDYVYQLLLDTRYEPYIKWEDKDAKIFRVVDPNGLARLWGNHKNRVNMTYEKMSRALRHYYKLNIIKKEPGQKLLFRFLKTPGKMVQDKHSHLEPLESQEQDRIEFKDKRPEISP
In short: as §1

ETV6 = ETV6 (Homo sapiens, UniProt P41212 1-452)
Chain of ETV6 (P41212 whole entry): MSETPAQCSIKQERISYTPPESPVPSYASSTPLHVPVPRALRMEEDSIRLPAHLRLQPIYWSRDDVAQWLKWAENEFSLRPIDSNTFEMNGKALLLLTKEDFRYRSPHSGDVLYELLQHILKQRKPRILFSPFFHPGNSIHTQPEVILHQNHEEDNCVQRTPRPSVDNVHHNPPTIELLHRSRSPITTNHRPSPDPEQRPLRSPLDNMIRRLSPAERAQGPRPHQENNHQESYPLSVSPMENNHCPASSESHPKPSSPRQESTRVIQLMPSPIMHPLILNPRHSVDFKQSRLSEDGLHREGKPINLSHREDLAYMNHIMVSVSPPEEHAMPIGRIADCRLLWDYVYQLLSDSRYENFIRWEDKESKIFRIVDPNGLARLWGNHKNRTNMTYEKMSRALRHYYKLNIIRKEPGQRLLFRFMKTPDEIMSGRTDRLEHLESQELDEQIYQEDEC
In short: as §1

TCGAAC
binding signal (ELK1): 1.01 fold enrichment (6-mer frequency, TF over GST control)
binding signal (GABPA): 1.02 fold enrichment (6-mer frequency, TF over GST control)
binding signal (ELF1): 1.09 fold enrichment (6-mer frequency, TF over GST control)
binding signal (EHF): 1.07 fold enrichment (6-mer frequency, TF over GST control)
binding signal (SPIB): 1.03 fold enrichment (6-mer frequency, TF over GST control)
binding signal (ELK3): 1.06 fold enrichment (6-mer frequency, TF over GST control)
binding signal (ETV5): 1.01 fold enrichment (6-mer frequency, TF over GST control)
binding signal (ELF4): 1.01 fold enrichment (6-mer frequency, TF over GST control)
binding signal (ELK4): 1.05 fold enrichment (6-mer frequency, TF over GST control)
binding signal (ELF3): 1.05 fold enrichment (6-mer frequency, TF over GST control)
binding signal (ERF): 1.07 fold enrichment (6-mer frequency, TF over GST control)
binding signal (ETV3L): 1.07 fold enrichment (6-mer frequency, TF over GST control)
binding signal (ETS2): 1.03 fold enrichment (6-mer frequency, TF over GST control)
binding signal (ETV7): 1.04 fold enrichment (6-mer frequency, TF over GST control)
binding signal (ETV6): 1 fold enrichment (6-mer frequency, TF over GST control)
